# Measured values as given in PubChem BioAssay.
# The source made the active and inactive calls.
# How the values were obtained:
# [1] = small molecules captured by biotinylated probe aFSTL3 – biochemical, small-molecule microarray, fluorescence 635/667, stem cell growth factor project, primary screen (AID 1064); conditions: higher = more signal;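 also: measures binding of the biotinylated anti-FSTL3 antibody to printed compounds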
# [2] = binders from COS7 lysate, DM2A8 probe, primary screen, torsin A project, cell lysate, small-molecule microarray, fluorescence 635/667 (AID 1065); conditions: higher = more signal, COS7 lysate expressing mutant human TOR1A
# [3] = small molecules captured by biotinylated probe aFGF2 – biochemical, small-molecule microarray, fluorescence 635/667, stem cell growth factor project, primary screen (AID 1067); conditions: higher = more signal;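 also: measures binding of biotinylated aFGF2 protein to printed compounds on slides; z-score merges feature fluorescence and signal-to-noise across triplicate slides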
# [4] = small molecules captured by biotinylated probe aFGF10 – biochemical, small-molecule microarray, fluorescence 635/667, stem cell growth factor project, primary screen (AID 1071); conditions: higher = more signal;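 also: score merges 667 nm spot intensity and signal to noise from triplicate slides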
# [5] = molecular target: Neurogenic locus notch homolog protein 2 (Homo sapiens) (UniProt Q04721); assay: small molecules binding Notch2 protein – biochemical, small-molecule microarray, 635 nm fluorescence, stem cell growth factors, primary screen (AID 1073); conditions: higher = more signal
# Sequence of Neurogenic locus notch homolog protein 2 (Homo sapiens) (Q04721 whole entry, looked up, canonical isoform): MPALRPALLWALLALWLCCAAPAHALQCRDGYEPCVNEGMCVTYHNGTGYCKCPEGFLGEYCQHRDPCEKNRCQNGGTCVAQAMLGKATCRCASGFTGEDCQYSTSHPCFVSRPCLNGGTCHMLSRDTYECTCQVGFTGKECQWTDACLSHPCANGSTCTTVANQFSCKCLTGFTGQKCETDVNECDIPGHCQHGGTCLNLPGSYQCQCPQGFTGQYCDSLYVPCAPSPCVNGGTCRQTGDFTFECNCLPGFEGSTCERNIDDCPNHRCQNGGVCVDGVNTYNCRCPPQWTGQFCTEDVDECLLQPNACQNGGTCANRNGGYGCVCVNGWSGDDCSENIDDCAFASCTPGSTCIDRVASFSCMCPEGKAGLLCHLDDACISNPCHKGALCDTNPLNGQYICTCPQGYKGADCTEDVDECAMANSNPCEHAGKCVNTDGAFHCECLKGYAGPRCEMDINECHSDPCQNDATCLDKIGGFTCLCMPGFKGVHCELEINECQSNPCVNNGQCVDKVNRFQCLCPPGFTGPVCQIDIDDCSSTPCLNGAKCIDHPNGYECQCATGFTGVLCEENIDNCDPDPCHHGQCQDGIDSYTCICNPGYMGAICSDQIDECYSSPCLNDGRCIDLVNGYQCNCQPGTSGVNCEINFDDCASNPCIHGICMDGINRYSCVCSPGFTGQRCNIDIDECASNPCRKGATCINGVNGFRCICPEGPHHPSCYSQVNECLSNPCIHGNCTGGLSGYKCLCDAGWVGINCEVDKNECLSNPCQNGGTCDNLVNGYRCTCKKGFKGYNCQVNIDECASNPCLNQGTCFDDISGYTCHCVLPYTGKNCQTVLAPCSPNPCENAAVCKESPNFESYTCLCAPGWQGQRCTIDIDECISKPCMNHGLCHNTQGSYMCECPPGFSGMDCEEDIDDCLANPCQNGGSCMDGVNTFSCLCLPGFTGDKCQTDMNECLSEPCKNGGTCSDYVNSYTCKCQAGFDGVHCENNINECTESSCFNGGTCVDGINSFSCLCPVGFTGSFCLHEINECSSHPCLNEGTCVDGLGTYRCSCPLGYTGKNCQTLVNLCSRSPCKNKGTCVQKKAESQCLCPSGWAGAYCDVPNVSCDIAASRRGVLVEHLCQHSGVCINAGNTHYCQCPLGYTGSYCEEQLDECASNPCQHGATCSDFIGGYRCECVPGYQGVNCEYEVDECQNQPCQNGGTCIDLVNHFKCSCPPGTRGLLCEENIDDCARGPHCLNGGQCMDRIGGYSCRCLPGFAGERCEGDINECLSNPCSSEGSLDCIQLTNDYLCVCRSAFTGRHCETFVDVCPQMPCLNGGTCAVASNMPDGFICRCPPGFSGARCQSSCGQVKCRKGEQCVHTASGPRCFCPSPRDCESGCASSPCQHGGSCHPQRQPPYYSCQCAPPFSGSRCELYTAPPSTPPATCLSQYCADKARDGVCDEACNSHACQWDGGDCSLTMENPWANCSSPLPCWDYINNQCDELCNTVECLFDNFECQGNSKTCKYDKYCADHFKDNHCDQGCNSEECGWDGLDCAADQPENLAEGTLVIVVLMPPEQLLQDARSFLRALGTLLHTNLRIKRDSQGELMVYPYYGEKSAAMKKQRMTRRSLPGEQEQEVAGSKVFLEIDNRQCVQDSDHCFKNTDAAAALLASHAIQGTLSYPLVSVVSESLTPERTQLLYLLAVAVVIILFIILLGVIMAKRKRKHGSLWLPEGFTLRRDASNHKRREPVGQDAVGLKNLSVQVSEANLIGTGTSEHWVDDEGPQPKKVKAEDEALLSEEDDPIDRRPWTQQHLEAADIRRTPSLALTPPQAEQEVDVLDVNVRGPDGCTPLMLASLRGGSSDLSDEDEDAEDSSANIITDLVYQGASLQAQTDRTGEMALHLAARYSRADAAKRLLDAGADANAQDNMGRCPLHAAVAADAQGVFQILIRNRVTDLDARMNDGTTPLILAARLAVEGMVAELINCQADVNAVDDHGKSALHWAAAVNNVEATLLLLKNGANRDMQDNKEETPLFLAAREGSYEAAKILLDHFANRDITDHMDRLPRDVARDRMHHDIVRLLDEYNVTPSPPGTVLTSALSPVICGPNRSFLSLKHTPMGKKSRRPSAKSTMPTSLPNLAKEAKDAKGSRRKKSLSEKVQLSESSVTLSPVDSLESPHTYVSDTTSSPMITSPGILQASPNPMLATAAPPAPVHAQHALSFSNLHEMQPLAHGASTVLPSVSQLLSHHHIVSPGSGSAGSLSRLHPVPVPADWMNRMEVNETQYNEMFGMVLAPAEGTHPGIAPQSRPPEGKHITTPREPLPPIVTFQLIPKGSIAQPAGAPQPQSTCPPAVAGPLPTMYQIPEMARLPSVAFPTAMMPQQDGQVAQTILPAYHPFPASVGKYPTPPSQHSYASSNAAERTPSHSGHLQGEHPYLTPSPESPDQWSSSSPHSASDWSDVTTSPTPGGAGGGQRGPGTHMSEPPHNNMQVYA
# [6] = molecular target: Pro-neuregulin-1, membrane-bound isoform (Homo sapiens) (UniProt Q02297); assay: small molecules binding neuregulin-1 protein – biochemical, small-molecule microarray, fluorescence 635/667, psychiatric disease protein project, primary screen (AID 1075); conditions: NRG1 binding, 635 nm fluorescence, higher = more signal;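 also: score combines 667 nm spot fluorescence with signal to noise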
# Sequence of Pro-neuregulin-1, membrane-bound isoform (Homo sapiens) (Q02297 whole entry, looked up, the tested form may be a part, canonical isoform): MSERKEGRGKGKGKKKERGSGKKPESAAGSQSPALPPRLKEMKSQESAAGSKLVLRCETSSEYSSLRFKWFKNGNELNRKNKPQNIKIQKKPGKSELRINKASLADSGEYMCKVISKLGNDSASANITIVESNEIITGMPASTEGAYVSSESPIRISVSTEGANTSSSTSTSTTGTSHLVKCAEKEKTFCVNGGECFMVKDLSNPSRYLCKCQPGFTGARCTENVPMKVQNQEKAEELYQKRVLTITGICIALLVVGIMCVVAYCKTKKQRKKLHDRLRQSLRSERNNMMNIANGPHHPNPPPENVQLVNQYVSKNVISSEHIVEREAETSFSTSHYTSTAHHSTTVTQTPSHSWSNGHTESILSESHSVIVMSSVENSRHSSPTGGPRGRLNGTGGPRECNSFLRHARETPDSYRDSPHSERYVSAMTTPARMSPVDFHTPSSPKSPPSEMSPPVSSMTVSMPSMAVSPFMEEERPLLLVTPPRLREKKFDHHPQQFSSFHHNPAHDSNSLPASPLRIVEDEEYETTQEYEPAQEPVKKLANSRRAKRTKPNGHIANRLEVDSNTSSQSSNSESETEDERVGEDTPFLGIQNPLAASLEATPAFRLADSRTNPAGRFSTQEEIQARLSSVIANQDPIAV
# [7] = system: Neuregulin-1 EGF-like domain; assay: small molecules binding NRG1 EGF domain – biochemical, small-molecule microarray, 635 nm fluorescence, primary screen (AID 1081); conditions: higher = more signal;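 also: binding of the protein to compounds printed on small-molecule microarray slides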
# [8] = FRG1 expression reporter modulators in myotubes – cell-based, C2C12 myotubes, firefly/Renilla luciferase, luminescence, FRG1 inhibition for FSHD, primary screen (AID 1084); conditions: FRG1 promoter luciferase, higher = more signal, called active from +8 up or from −8 down
# [9] = small molecules captured by biotinylated probe aFST – biochemical, small-molecule microarray, fluorescence 635/667, stem cell growth factor project, primary screen (AID 1086); conditions: higher = more signal;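 also: score merges 667 nm fluorescence with signal-to-noise of each printed compound spot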
# [10] = binders of probe aHhip on microarray, primary screen, stem cell growth factor project, biochemical, small-molecule microarray, fluorescence 635/667 (AID 1087); conditions: higher = more signal;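 also: score merges spot fluorescence at 667nm with spot signal to noise ratio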
Structure (SMILES),composite z-score [1],composite z-score [2],composite z-score [3],composite z-score [4],composite z-score [5],composite z-score [6],composite z-score [7],z-score [8],composite z-score [9],composite z-score [10]
[N-]=[N+]=NCc1ccccc1[C@@H]1OC(c2ccc(OCCCO)cc2)=N[C@]1(Cc1ccccc1N=[N+]=[N-])C(=O)N1CCCCC1,-0.0244,1.17,-0.0599,0.227,1.55,1.16,1.23,-0.878 (inactive),0.882,0.38
COCCCNC(=O)[C@@]1(c2ccc([N+](=O)[O-])cc2)CC(=O)N(C(C)C)[C@@H]1c1ccc(CO)cc1,0.135,-0.169,-0.059,-0.0621,-0.588,-0.714,0.539,0.195 (inactive),0.116,0.526
C=CCC(OC(C)=O)[C@@H]1[C@@H](N(Cc2ccc(-c3ccccc3)cc2)C(=O)Cc2ccc(F)cc2)c2cc(OCCCO)ccc2N1C(=O)Cc1ccc2ccccc2c1 (stereo not given in full),-0.0873,-0.286,-0.0271,-0.214,-0.821,-0.0447,-0.84,0.0197 (inactive),0.252,-0.0047
C[C@]1(C(=O)O)c2ccccc2C(=O)N(Cc2ccc(OC(F)(F)F)cc2)[C@H]1c1ccc(CO)cc1,0.592,-0.139,-0.0442,-0.106,-0.0052,0.787,0.509,-1.27 (inactive),0.302,-0.226
COCCOC(=O)N1C(=O)[C@@]2(c3cc(C#CC4(O)CCCCCC4)ccc31)[C@H](C(=O)N1CCN(c3ncccn3)CC1)[C@H]1C(=O)O[C@H](c3ccccc3)[C@H](c3ccccc3)N1[C@@H]2c1ccccc1OCCO,-0.215,0.825,-0.0195,0.452,1.08,0.239,1.05,0.041 (inactive),0.474,0.0515
[N-]=[N+]=Nc1ccccc1C[C@]1(C(=O)O)N=C(c2ccc(OCCCO)cc2)O[C@H]1c1ccccc1N=[N+]=[N-],0.951,0.618,0.0857,0.619,1.23,1,1.04,-1.57 (inactive),0.992,0.543
CS(=O)(=O)CCOC(=O)C1=CC(CCCO)=CC(C2CC2)N(Cc2cccc(OC(F)(F)F)c2)C=C1C(=O)OCCS(C)(=O)=O (stereo not given),-0.527,0.314,-0.0734,0.147,-0.116,1.07,0.897,0.677 (inactive),0.0187,-0.0994
CC(C)C[C@@H]1NC(=O)[C@H]2C[C@@H](C(=O)NCCCCCN)[C@@H](c3cccc(OCCO)c3)N2C1=O,0.721,-0.1,-0.107,0.0414,-0.182,0.896,1.24,-0.599 (inactive),-0.565,-0.0645
CCCCCN1CC=CC23O[C@@H]4/C=C\CCC(C)OC(=O)C4[C@H]2C(=O)N(CCCCCCO)[C@@H]3C1=O (stereo not given in full),-0.146,-0.355,-0.129,-0.248,-0.641,1.89,1.4,-0.0224 (inactive),-0.183,-0.0994
CCOC(=O)C1=CC[C@@H](c2ccccc2)N(S(=O)(=O)c2ccc(C)cc2)[C@H]1C=Cc1ccccc1,0.162,-0.0855,-0.04,0.694,0.471,0.941,0.918,-3.49 (inactive),0.47,0.0373
COCCOC(=O)N1C(=O)[C@@]2(c3cc(C#CC4(O)CCCCCC4)ccc31)[C@H](c1ccc(OCCO)cc1)N1[C@H](c3ccccc3)[C@H](c3ccccc3)OC(=O)[C@H]1[C@@H]2C(=O)Nc1nc2ccccc2s1,0.676,0.54,-0.0234,0.874,1.32,0.526,1.04,3.79 (inactive),1.08,0.245
COc1cccc(/C=C(\C#N)C(=O)Nc2c(C)n(C)n(-c3ccccc3)c2=O)c1,-0.408,0.251,-0.107,0.324,0.694,1.06,1.1,-0.496 (inactive),0.336,-0.216
COCCOC(=O)N1C(=O)[C@@]2(c3ccccc31)[C@H](c1ccccc1OCCO)N1[C@H](c3ccccc3)[C@H](c3ccccc3)OC(=O)[C@H]1[C@@H]2C(=O)N1CCCCCCC1,4.11,2.32,0.959,1.32,1.78,2.25,1.39,-3.81 (inactive),3.36,2.53
O=C1[C@@H]2[C@@H](CC(COc3ccccc3)=C3[C@@H](CCc4ccccc4)OB(O)C[C@@H]32)C(=O)N1Cc1ccccc1,-0.559,0.242,-0.0737,0.265,0.697,0.81,-0.113,0.0109 (inactive),0.531,-0.289
COC(=O)C1=CC(CCCO)=CC(C)N(Cc2cccc(OC(F)(F)F)c2)C=C1C(=O)OC (stereo not given),-0.385,-0.383,-0.0667,0.157,0.412,2.05,1.21,-0.181 (inactive),0.577,-0.0994
COCCOC(=O)N1C(=O)[C@@]2(c3cc(C#Cc4ccc(OC)cc4)ccc31)[C@H](C(=O)NC[C@H](O)c1ccccc1)[C@H]1C(=O)O[C@H](c3ccccc3)[C@H](c3ccccc3)N1[C@@H]2c1ccc(OCCO)cc1,-0.157,0.946,-0.12,0.912,1.12,1.46,1.28,0.643 (inactive),0.41,-0.0994
CC(C)CNC(=O)[C@@]1(c2ccc([N+](=O)[O-])cc2)CC(=O)N(C2CCCCC2)[C@@H]1c1ccc(CO)cc1,0.574,0.219,0.0353,-0.0872,0.554,0.452,1.26,-0.639 (inactive),0.859,-0.132
CC(CO)N1C(=O)[C@@H]2[C@H]3C(=O)OCC=C[C@H]3OC23C=CCN(c2ccc(Cl)cc2)C(=O)[C@@H]13 (stereo not given in full),1.22,-1.45,-0.19,-1.14,-1.68,-0.87,0.688,0.529 (inactive),-0.672,-0.169
COCCOC(=O)N1C(=O)[C@@]2(c3cc(C#CC4=CCCCC4)ccc31)[C@H](C(=O)N1CCCCCCC1)[C@H]1C(=O)O[C@H](c3ccccc3)[C@H](c3ccccc3)N1[C@@H]2c1ccc(OCCO)cc1,1.77,0.399,0.316,0.5,0.891,0.455,1.1,1.06 (inactive),1.36,0.739
COc1cc2c(cc1O)C(c1ccc(CN3CCCC3)cc1)N(C)CC2 (stereo not given),-1.13,-0.77,-0.148,0.0711,-0.101,2.19,1.07,-0.426 (inactive),-0.382,-0.81
CC(C)C(=C=CC[C@H](O)c1cccc(OCCO)c1)CCO,-0.068,1.33,-0.0937,-0.194,-0.379,-0.356,-0.403,0.163 (inactive),-0.045,-0.287
C=CC1c2cc(O)c(OC)cc2CCN1Cc1ccc([N+](=O)[O-])o1 (stereo not given),0.29,0.381,-0.0156,0.673,1.12,1.64,1.09,-0.0303 (inactive),0.457,0.245
CCOC(=O)C[C@H]1[C@H](OC(=O)c2ccc(C(=O)c3ccccc3)cc2)[C@@H](NC(=O)CC(C)C)c2cc(OCCCO)ccc2N1C(=O)Cc1ccc(OC)cc1,0.134,0.819,-0.105,0.209,0.342,0.517,0.2,-1.69 (inactive),0.51,-0.0074
C=C/C=C/[C@@H]1C(=C)CN([C@@H](Cc2ccccc2)C(=O)OC)[C@H]1[C@@H](O)Cc1ccccc1,-0.252,0.814,-0.109,0.34,0.186,0.404,1,-0.661 (inactive),0.101,-0.0645
CO[C@H]1O[C@H](CO)[C@@H](OC(=O)c2ccc(Br)cc2)[C@@H]2OC(=O)[C@H](Cc3ccccc3)C/C=C/C[C@@H](Cc3ccccc3)C(=O)O[C@@H]12,-0.287,0.418,-0.0048,0.706,0.496,1.64,0.615,-0.215 (inactive),-0.024,-0.0645
COC(=O)c1c2oc(c1C(=O)OC)C(=O)N1CCC[C@H]1Cn1nncc1CN(Cc1ccccc1)C(=O)N[C@H](CO)CC2,1.31,0.0712,-0.0597,0.627,0.201,0.655,0.803,-0.606 (inactive),-0.152,-0.353
CCOC(=O)C[C@H]1[C@H](OC(=O)c2ccc(-c3ccccc3)cc2)[C@@H](NC(=O)CC(C)C)c2cc(OCCCO)ccc2N1C(=O)c1ccccc1,-0.308,-0.288,-0.0236,0.311,0.623,-0.037,0.648,-0.165 (inactive),0.547,-0.217
CC(C)C[C@@H]1NC(=O)[C@@H]2C[C@H](C(=O)NCCCCCC[N+](C)(C)C)[C@H](c3cccc(OCCO)c3)N2C1=O,0.222,0.0263,-0.145,-0.289,0.114,1.06,1.18,2.84 (inactive),-0.304,-0.126
COc1ccc([Si](C)(C)[C@@H]2[C@@H](CC(=O)N3Cc4ccccc4C[C@H]3CO)O[C@]3(C(=O)N(c4ccccc4)c4ccccc43)[C@H]2C)cc1,0.485,1.02,0.411,0.934,0.627,2.35,1.16,-3.5 (inactive),1.43,0.433
